Source: PubChem BioAssay (National Center for Advancing Translational Sciences (NCATS))
Most compounds without a hit are left out; they make up all but 7% or so of the library.
HP1b chromo inh: inhibitors of HP1-beta chromodomain binding to methylated histone tails; P83916; AlphaScreen HP1-beta / biotin-H3K9me3 peptide binding; Potency, µM (titrated, usually from 114 µM), for the others: at the top dose activity change, negative = inhibition, most hits filed as inhibitors; actives 0.56% (n = 390,000); AID 540317; further: potency means the concentration at half of the fitted maximal effect; nearly all actives have a fitted effect of over 70% in size
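HP1-beta protein (50 nM final) preincubated 30 min at room temperature with biotinylated H3(1-18)K9me3 peptide (50 nM) in PBS pH 7.4, 0.01% Tween-20, then compound added for 30 min. AlphaScreen streptavidin donor/nickel chelate acceptor beads (10 ug/mL final), 30 min dark, luminescence read.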
PI5P4K alpha inh: blocks human PI5P4K alpha kinase activity | P48426 | PI5P4Kalpha enzyme, ADP-Glo luminescence, 60 min; stronger effect = lower value | max response, % | actives 1.2% (n = 330,000); active means max response of -50% or lower; inconclusive means between -30% and -50%; inactive means -30% or higher; further: value at the top dose of about 77 µM; on the % scale 0 is the no-effect control and ±100 the full control effect
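Controls without substrate or without enzyme flank wells where PI5P4Kalpha converts substrate using 5 microM ATP (final). Incubation lasts 60 minutes at room temperature; ADP formed is read by ADP-Glo luminescence.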
JMJD2A Tudor: blocks the human JMJD2A Tudor domain. O75164. AlphaScreen JMJD2A-Tudor / H3K4me3 peptide binding. Potency, µM (series often up to 114 µM), inactives show at the highest dose activity change, negative = inhibition, actives largely listed as inhibitors. actives 4.4% (n = 390,000). AID 504339; further: potency means the concentration at half of the fitted maximal effect; on the % scale 0 is the no-effect control and ±100 the full control effect; nearly all actives have a fitted effect of over 50% in size
PLK1 PBD inh: PLK1 (human) polo-box domain binding inhibition | actives 2.8% (n = 360,000) | Potency, µM, for the others: max response, negative = inhibition, actives largely listed as inhibitors | AID 720504 | Plk1 PBD binding of FITC phosphopeptide, fluorescence polarization | P53350; further: potency means the concentration at half of the fitted maximal effect; series mostly up to about 57 µM; on the % scale 0 is the no-effect control and ±100 the full control effect; nearly all actives have a fitted effect of over 65% in size
Target sequence (P53350 whole entry, looked up, the tested form may be a part): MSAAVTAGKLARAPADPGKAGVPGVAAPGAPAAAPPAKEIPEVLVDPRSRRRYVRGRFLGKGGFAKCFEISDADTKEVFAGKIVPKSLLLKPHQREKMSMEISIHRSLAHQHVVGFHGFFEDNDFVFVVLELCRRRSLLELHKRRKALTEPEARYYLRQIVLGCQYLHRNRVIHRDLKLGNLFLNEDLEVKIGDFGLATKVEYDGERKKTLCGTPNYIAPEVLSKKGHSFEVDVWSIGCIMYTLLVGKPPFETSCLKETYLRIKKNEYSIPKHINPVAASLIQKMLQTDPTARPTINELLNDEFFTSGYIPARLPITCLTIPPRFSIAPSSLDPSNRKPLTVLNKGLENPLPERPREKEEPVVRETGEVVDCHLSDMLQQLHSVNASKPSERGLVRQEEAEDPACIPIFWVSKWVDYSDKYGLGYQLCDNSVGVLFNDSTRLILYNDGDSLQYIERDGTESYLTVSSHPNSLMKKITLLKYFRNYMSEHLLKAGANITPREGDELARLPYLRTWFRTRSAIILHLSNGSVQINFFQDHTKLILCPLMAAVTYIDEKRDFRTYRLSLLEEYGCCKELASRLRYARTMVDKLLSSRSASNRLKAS
KAT2A inh: blocks human GCN5L2 histone acetyltransferase. Q92830. GCN5L2 HAT assay, ThioGlo1 CoA-SH fluorescence. Potency, µM (top dose mostly 58.9 µM), for the others: at the top dose activity change, negative = inhibition, most hits filed as inhibitors. actives 0.21% (n = 390,000); further: potency means the concentration at half of the fitted maximal effect; on the % scale 0 is the no-effect control and ±100 the full control effect
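Fluorescence readout, Ex340nm/Em540nm: ThioGlo1 (50uM final) reacts with free CoA thiol released as 20nM GCN5L2 acetylates H3(1-25) peptide (75uM) using acetyl-CoA (70uM). Compound and enzyme sat 15 min beforehand; 20 min room-temperature reaction.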
BAZ2B inh: BAZ2B (human) inhibition | Potency, µM (series often up to 114 µM), for the others: at the highest dose activity change, negative = inhibition, hits mostly inhibitors | actives 4.4% (n = 360,000) | Q9UIF8 | AID 504333 | AlphaScreen BAZ2B-H3K14Ac peptide displacement; further: potency means the concentration at half of the fitted maximal effect; on the % scale 0 is the no-effect control and ±100 the full control effect; nearly all actives have a fitted effect of over 60% in size
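Complex of BAZ2B and biotin-H3K14Ac (50 nM apiece) forms over 30 min at RT, then faces library compounds up to 110 uM for another 30 min; AlphaScreen beads added, 20 min dark incubation, luminescence read.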
Numbers without * were called inactive; u = inconclusive; x = no result given; [ ] = dose if it differs, or a comment. Unless noted, the call rests on the fitted dose curve; in most records, active means well fitted curve in the direction sought with a large enough effect; inconclusive means small, poorly fitted or top-dose-only effect, or another doubt; inactive means no such curve, though single readings can be large; an effect the other way counts as inactive or inconclusive.

SMILES	HP1b chromo inh	PI5P4K alpha inh	JMJD2A Tudor	PLK1 PBD inh	KAT2A inh	BAZ2B inh
O=S1(=O)CC(N2CCN(Cc3ccccc3F)CC2)CN1Cc1cn(Cc2ccc(C(F)(F)F)cc2)nn1 (stereo not drawn)	x	6	x	-1%	x	x
Nn1c(Cc2ccccc2F)nnc1SCCOc1ccc(Cl)cc1	38%	2	-5%	-8%	-3%	-3%
O=C(CSc1nnc2c(n1)[nH]c1ccccc12)NCc1ccco1	19%	u	-29%	30µM*	-11%	u
O=C(NNc1ccccc1)Nc1cc(Cl)ccc1Cl	50µM*	0	u	-8%	x	x
O=C(N/N=C/c1ccc(C(=O)O)cc1)C(=O)N1CCCCCC1	22%	-3	-2%	-4%	-6%	1%
CC(C)C[C@@H]1NC(=O)[C@H](CO)NC(=O)c2cc([N+](=O)[O-])cc(I)c2OCC[C@@H](C(N)=O)NC1=O	28%	-6	-9%	-13%	-5%	-32%
O=C(/C=C/c1ccc(F)cc1)c1cc(Br)ccc1O	43%	5	23%	-9%	-6%	-3%
O=C(CSc1nc(-c2ccccc2)c(-c2ccccc2)[nH]1)NCc1ccco1	-19%	x	40µM*	21µM*	-9%	-29%
COc1ccc(C)cc1S(=O)(=O)N1CC(C)OC(C)C1 (stereo not drawn)	23%	1	-1%	-3%	-14%	-1%
CN(C)CCCn1c(=S)[nH]c2sc3c(c2c1=O)CCCC3	u	u	22µM*	19µM*	1%	u
O=C(O)c1ccc2c(c1)C(=O)N(CCC1=CCCCC1)C2=O	20%	-70*	4%	-2%	-3%	1%
CCN1C(C(=O)c2ccccc2)=C(OC(=O)COc2ccccc2)c2ccccc2S1(=O)=O	2%	x	35µM*	x	-12%	u
O=C(COC(=O)c1ccccc1C(=O)c1ccccc1)Nc1cccc([N+](=O)[O-])c1	4%	-12	u	-13%	-4%	-37%
NS(=O)(=O)c1ccc(NC(=O)COC(=O)c2ccc(S(=O)(=O)N3CCOCC3)cc2)cc1	8%[57 µM]	-6	-1%	-4%	-1%	x
O=C1CCC2=C1C1(CCCC1)N=C(Nc1nc3ccccc3o1)N2	x	x	-22%	x	x	x
Cc1c(CC(=O)NCCc2ccccc2F)c(=O)oc2cc(O)c(Cl)cc12	41%	x	7%	x	u	2%
NC(=O)c1ccsc1NC(=O)COc1ccccc1	u	x	50µM*	15µM*	3%	-3%
Cc1c(Cl)ccc2c(C(N)=O)cc(-c3ccccn3)nc12	11%	-11	-12%	-7%	-4%	8%
COC(=O)c1ccccc1NC(=S)N(C)C	3%	5	-13%	-5%	-5%	-1%
O=C(Nc1ncccc1O)c1ccc(Oc2ccccc2)cc1	-7%	0	u	30µM*	-6%	-1%
CCCOc1ccc(-c2nc(C#N)c(NCC3CCCO3)o2)cc1 (stereo not drawn)	-29%	x	u	3%	-1%	50µM*
COc1ccc(-c2nc3ccccc3s2)cc1NC(=O)c1ccc(C#N)cc1F	37%	x	4%	x	-10%	0%
CCCS(=O)(=O)N1CC(=O)N(c2ccccc2C)C(C)(C(=O)NC2CCCC2)C1 (stereo not drawn)	19%	x	-9%	x	-6%	3%
CN(CCOc1ccc(C[C@H](Nc2ccccc2C(=O)c2ccccc2)C(=O)O)cc1)c1ccccn1	x	x	x	x	32µM*	x
CCOc1ccc(N(C(C)C(=O)NCCSc2ccc(Cl)cc2)S(C)(=O)=O)cc1 (stereo not drawn)	27%	x	-3%	x	-8%	12%
SMILES	HP1b chromo inh	PI5P4K alpha inh	JMJD2A Tudor	PLK1 PBD inh	KAT2A inh	BAZ2B inh
Oc1ccc(C(=S)N2CCCCCC2)cc1	-18%	-9	-32%	u	-3%	-1%[57.1 µM]
O=C(O)c1ccc(NC2=C/C(=N/S(=O)(=O)c3ccccc3)c3ccccc3C2=O)cc1	u	u	50µM*	11µM*	-11%	20µM*
COc1ccc(CCNC(=O)C2CCN(C(=O)c3ccc(Cl)cc3)CC2)cc1OC	26%	-5	-8%	4%	-8%	-1%
Cc1cccc(N/C=C(\[N+](=O)[O-])S(=O)(=O)c2ccccc2)c1	-4%	1	u	27µM*	-8%	u
C#CCn1c(/C=C/c2ccc(Cl)cc2)nc2ccccc21	195%	x	104%	x	-11%	112%
Cc1noc(-c2ccccc2OCC(=O)Nc2cccc([N+](=O)[O-])c2)n1	-21%	x	50µM*	x	-1%	u
CSc1ccccc1NC(=O)C(C)N(C)CC(=O)N1CCN(Cc2ccccc2)CC1 (stereo not drawn)	u	-7	10µM*	-2%	x	x
COc1ccc(-c2csc(Nc3ccc(S(=O)(=O)Nc4cc(C)on4)cc3)n2)cc1C	-15%	-12	u	u	-5%	50µM*
O=C(CSC1=NS(=O)(=O)c2ccccc2N1)N1CCCCC1	29%	-2	-1%	-6%	-2%	0%
COc1cccc(CNc2nc3cc(-c4ccccc4)sc3c(=O)n2C)c1OC	x	18	x	2%	x	x
COc1ccc(CN2CCC(C(=O)N(C)CCc3ccc(OC)c(OC)c3)CC2)c(OC)c1	u	7	7.9µM*	-10%	-1%	u
O=C(Cc1ccccc1)N/N=C/c1cccn1-c1ccc([N+](=O)[O-])cc1	u	u	-33%	-9%	-7%	25µM*
Nc1ccccc1N=Nc1ccccc1N	u	3	2.8µM*	-8%	-3%	3.2µM*
O=c1oc2cc(O)ccc2cc1-c1nc2c(s1)CCc1ccccc1-2	77%	-22	52%	3.8µM*	-7%	32%
COc1ccc(C(=O)Oc2ccc(C(c3c(C)[nH][nH]c3=O)c3c(C)[nH][nH]c3=O)cc2OC)cc1	15%	x	u	x	0%	u
CCOC(=O)c1cnn(-c2cccc(Cl)c2)c1C1CCN(C(=O)OC(C)(C)C)CC1	61%	x	5%	x	-9%	x
Cc1cc(C)c(NC(=O)CCN2C(=O)c3ccccc3Sc3ncccc32)c(C)c1	25%	x	2%	x	-14%	u
Cc1ccc(/C=C2\SC(=S)N(/N=C/c3cc([N+](=O)[O-])ccc3O)C2=O)o1	45µM*	-84*	56µM*	12µM*	u	11µM*
O=C(O)[C@H](Cc1ccccc1)N1C(=O)c2c(Cl)c(Cl)c(Cl)c(Cl)c2C1=O	5%	-7	-28%	27µM*	0%	-11%
CC(CSc1n[nH]c(=S)s1)c1ccccc1 (stereo not drawn)	50µM*	-54*	18µM*	u	x	x
